From PubChem BioAssay AID720597 (Broad Institute, 2013)
Potency and affinity values are given separately. Activity calls are given as the source filed them.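 Rule for the calls: active = fitted half-maximal dose no more than twice the top valid tested dose, for compounds that lower signal; inconclusive = fit invalid, or curve flat with activity between -70 and -30; inactive = potency past limit, curve flat within ±30, or signal increasing.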

Target: NAD-dependent protein deacylase sirtuin-5, mitochondrial (Homo sapiens) (UniProt Q9NXA8)
Sequence (Q9NXA8 whole entry, looked up): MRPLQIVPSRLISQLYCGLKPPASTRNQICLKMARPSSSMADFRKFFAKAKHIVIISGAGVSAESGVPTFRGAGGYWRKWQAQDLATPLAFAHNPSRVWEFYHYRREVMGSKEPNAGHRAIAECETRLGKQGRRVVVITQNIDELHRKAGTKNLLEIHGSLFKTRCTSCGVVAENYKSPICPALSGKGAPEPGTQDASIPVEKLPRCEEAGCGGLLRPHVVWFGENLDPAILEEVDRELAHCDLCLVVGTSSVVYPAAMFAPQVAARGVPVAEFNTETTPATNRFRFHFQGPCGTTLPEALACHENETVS
Experiment: SIRT5 deacylase inhibitors, dose response, biochemical, fluorescence imaging, cherry-pick, set 6 (AID 720597);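 note: lower AMC signal can also come from blocking the trypsin step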
Details: Purified SirT5, succinyl-peptide-AMC/trypsin fluorescence; series mostly up to 15 µM

outcome, inactive:
COc1ccccc1NC(=O)N[C@@H]1CC[C@H](CCNS(=O)(=O)c2ccc(Cl)cc2)O[C@@H]1CO, C[C@@H]1CN([C@@H](C)CO)S(=O)(=O)c2ccc(C#CC(C)(C)O)cc2O[C@H]1CN(C)Cc1ccc(F)cc1, C[C@@H]1CN([C@H](C)CO)S(=O)(=O)c2ccc(C#Cc3ccccc3F)cc2O[C@H]1CN(C)C(=O)c1ccc2c(c1)OCO2, O=C1CN(Cc2ccccc2)C[C@@H]2[C@H](c3ccc(-c4ccccc4)cc3)[C@H](CO)N12, COc1ccccc1-c1ccc2c(c1)O[C@H](CN(C)S(=O)(=O)c1ccc(F)cc1)[C@@H](C)CN([C@@H](C)CO)S2(=O)=O, Cc1cccc(S(=O)(=O)N2CCCCN3[C@@H](CO)[C@H](c4ccc(-c5ccccc5)cc4)[C@@H]3C2)c1, C[C@H](CO)N1C[C@H](C)[C@H](CN(C)S(=O)(=O)c2ccc(Cl)cc2)OCCCC[C@H](C)Oc2ccc(NC(=O)Nc3ccc4c(c3)OCO4)cc2C1=O, C[C@@H]1CN([C@H](C)CO)S(=O)(=O)c2ccc(C3=CCCCC3)cc2O[C@H]1CN(C)C(=O)Nc1ccc2c(c1)OCO2, CCCC#Cc1ccc2c(c1)O[C@@H](CN(C)C(=O)c1ccccc1F)[C@@H](C)CN([C@H](C)CO)S2(=O)=O, COc1ccc(S(=O)(=O)Nc2ccc3c(c2)C(=O)N([C@@H](C)CO)C[C@@H](C)[C@@H](CN(C)S(=O)(=O)c2ccc(Cl)cc2)OCCCC[C@H](C)O3)cc1
